# Screening data: PubChem, several laboratories
# M1 ag: M1 muscarinic receptor agonists, primary screen, CHO-M1 cells, Fluo-4 calcium, agonist mode; Muscarinic acetylcholine receptor M1; Fluo-4 calcium fluorescence; active compounds read high; B-score at 10 µM; 64,000 tested, 3% active; AID 626, 2007;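 active = fluorescence rise, raw or as B-score row- and column-corrected plate score, outside the 99.7% band of its plate's samples, either direction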
# Htt clearance: clearance of mutant huntingtin inclusions, primary screen, imaging, HeLa Exon1htt(103Q)mCFP, confocal imaging; aggregate imaging; zero = plate's median compound well; inhibition, % at 1.5 µM; 47,000 tested, 0.42% active; AID 853, 2007;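 active = inhibition of aggregate fluorescence above about 70%, also judged a hit by eye on the cell image, limit read from the data, passing the limit was not always enough; inconclusive = no rule stated for this call; inactive = not judged a hit on image review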;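 note: cells exposed to compound for three days before fixation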
# D1 allo mod: D1 CRE-luciferase signal change, two-sided – cell-based, HEK293 D1, dopamine EC30, D1 allosteric modulator project, primary screen; B-score at 10 µM; dopamine EC30 potentiation; actives deviate in either direction; 58,000 tested, 5.9% active; AID 641, 2007; D(1A) dopamine receptor (Homo sapiens), P21728;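 active = luminescence count or its row- and column-corrected plate score outside the 99.7% band of the plate's sample wells, on either side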
# Target sequence (P21728 whole entry, looked up): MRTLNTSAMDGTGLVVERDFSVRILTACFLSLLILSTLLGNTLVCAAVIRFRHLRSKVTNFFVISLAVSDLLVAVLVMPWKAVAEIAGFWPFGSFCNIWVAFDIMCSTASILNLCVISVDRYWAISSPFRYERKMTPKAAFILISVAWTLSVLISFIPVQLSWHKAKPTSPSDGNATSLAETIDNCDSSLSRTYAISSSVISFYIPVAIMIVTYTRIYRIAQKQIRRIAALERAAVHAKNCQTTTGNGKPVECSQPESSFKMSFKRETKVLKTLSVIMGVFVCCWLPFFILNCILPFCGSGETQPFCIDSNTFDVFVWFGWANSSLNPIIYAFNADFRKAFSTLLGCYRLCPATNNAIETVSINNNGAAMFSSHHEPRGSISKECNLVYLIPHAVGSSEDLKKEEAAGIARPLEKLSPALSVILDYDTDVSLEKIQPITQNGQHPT
# M1 antagonist: antagonists of rat M1 muscarinic receptor. Muscarinic acetylcholine receptor M1 (Rattus norvegicus), P08482. CHO-M1 cells, Fluo-4 calcium, ACh EC80 antagonist mode; active compounds read low. B-score at 10 µM. 64,000 tested, 3.4% active. AID 628, 2007;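 active = calcium fluorescence response, raw or row-and-column corrected B-score, differing from the plate sample mean either way at a set confidence level, mostly lower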
# D1 PAM confirm: D1 receptor positive allosteric modulators, retest, confirmation, cell-based, HEK293 D1, CRE-luciferase, duplicate; shares compounds with D1 allo mod; dopamine EC30 potentiation; active compounds read high; luminescence at 10 µM; 2,200 tested, 88% active; AID 642, 2007;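 active = luminescence in either of two replicates above the same-plate mean plus 3 SD of the low-dose dopamine control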
# D1 ag no DA: D1 receptor agonism without dopamine, confirmation, mechanism study for D1 allosteric modulator project, cell-based, HEK293 D1, CRE-luciferase, secondary assay 1 | shares compounds with D1 allo mod | luminescence, no dopamine; active compounds read high | luminescence at 10 µM | 1,900 tested, 0.8% active | AID 646, 2007; in the data active = luminescence above about 3900
# Isoprot counter: isoproterenol response counter-screen activity for D1 modulators; shares compounds with D1 allo mod; HEK293 D1 CRE-luciferase, isoproterenol EC30 counter-screen; active compounds read high; luminescence at 10 µM; 2,200 tested, 63% active; AID 647;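 active = luminescence in either replicate above plate mean of wells with a partly effective reference agonist dose plus 3 SD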;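 note: isoproterenol raises cAMP through native beta-adrenoceptor Gs so signal bypasses D1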
# Numbers stand for hits; – = inactive; ? = inconclusive; · = no result given. This is a sample that favours compounds with a hit; in the whole collection about 9.1% have one here.
SMILES,M1 ag,Htt clearance,D1 allo mod,M1 antagonist,D1 PAM confirm,D1 ag no DA,Isoprot counter
Cc1ccc2c(c1)c1ncnc(N3CCOCC3)c1n2C,–,–,–,–,·,·,·
Cc1cc(C(F)F)n2ncc(C(=O)NCc3ccccc3C(F)(F)F)c2n1,–,·,5.3,–,8576,·,3500
Cc1ccc(NC(=O)NC(=O)N(c2ccccc2)S(C)(=O)=O)cc1,–,·,–,–,·,·,·
Cn1ccnc1Sc1nc(Nc2cccc(Cl)c2)nc(N2CCOCC2)n1,–,–,8.4,–,15596,–,5272
CCOc1cc(NC(=S)Nc2ccccc2OC)c(OCC)cc1NC(=O)c1ccccc1C,·,–,·,·,·,·,·
N=c1c(S(=O)(=O)c2ccccc2)cc2c(=O)n3ccccc3nc2n1CC1CCCO1 (configuration not stated),–,–,7.6,–,10760,–,3592
NC(=O)NC(Cc1ccccc1)C(=O)NCC1(N2CCCCC2)CCCCC1 (configuration not stated),–,–,–,–,·,·,·
O=C(COC(=O)Cc1cccs1)Nc1ccccc1,–,–,–,–,·,·,·
CCOC(=O)CSc1nc2cccnc2n1-c1ccc(F)cc1,–,–,22,–,24340,–,5172
Nc1nc2n(n1)C(c1cccs1)CC(c1ccccc1)N2 (configuration not stated),–,–,14,–,13800,·,2964
Cc1ccc2cccc(S(=O)(=O)Nc3ccc4c(c3)OCO4)c2n1,–,–,–,–,·,·,·
Cc1cc(C)nc(-n2nc(C)cc2NC(=O)CN2CCC(C)CC2)n1,–,·,5.3,–,16268,–,3628
O=C(Cn1cc2c(n1)CCCCC2)Nc1ccc(F)cc1F,–,·,–,–,·,·,·
CCn1nc(NC(=O)c2ccco2)c2cc3ccccc3nc21,–,–,14,–,12332,–,3396
Cc1ccc(C(C)NC(=O)c2ccco2)cc1C (configuration not stated),–,·,–,–,·,·,·
N#CC1=C(C2CC2)CC(c2ccccc2)C(C#N)=C1N (configuration not stated),–,–,–,–,·,·,·
COc1ccc(C(=O)N=c2sc3c(C)ccc(OC)c3n2C)cc1,·,–,·,·,·,·,·
COc1ccc(C(=O)Oc2cccnc2)cc1OC,–,–,8.6,–,20932,–,3844
CCn1c(=O)c2cc(S(=O)(=O)NC3CCCCC3)ccc2n(CC)c1=O,–,–,4.2,–,6924,–,–
COC(=O)c1ccc(Cn2cnc3c(sc4nc(N5CCOCC5)c5c(c43)CCCC5)c2=O)o1,–,·,6.8,–,8596,–,4112
CCn1cc(C(=O)NCC(=O)OC)c2cc(OC)c(OC)cc2c1=O,–,·,–,–,·,·,·
CCCSc1nc2c(c(=O)n1CC)SC(C)C2 (configuration not stated),–,·,4.7,–,10748,–,3492
COC(=O)c1ccc(COC(=O)c2ccc(-n3cnnn3)cc2)o1,–,–,6,–,–,·,–
NS(=O)(=O)c1ccc(CCNC(=O)C2CCCN2C(=O)OCc2ccccc2)cc1 (configuration not stated),–,–,–,–,·,·,·
CCOc1ccc(CC(=O)N2CCN(c3ccc(N4CCOCC4)nn3)CC2)cc1OCC,–,·,–,–,·,·,·
SMILES,M1 ag,Htt clearance,D1 allo mod,M1 antagonist,D1 PAM confirm,D1 ag no DA,Isoprot counter
NS(=O)(=O)c1ccc(CCNC(=O)C2CCCCN2S(=O)(=O)c2ccccc2)cc1 (configuration not stated),–,·,3.5,–,–,–,–
CCOc1ccc(C2C(C#N)=C(N)SC(N)=C2C#N)cc1OCC,–,·,5.4,–,13032,–,4664
Cc1cc(C(=O)NCc2cccs2)c(C)o1,–,–,–,–,·,·,·
CCN1CCN(CC(=O)Nc2cccc(C)c2C)C(=O)C1=O,–,·,–,–,·,·,·
Cc1cc(C(F)F)n2ncc(C(=O)NC3CCCCCC3)c2n1,–,–,6.3,–,10720,–,4900
Nn1cc(-c2ccccc2)nc1SCC(=O)N1CCN(S(=O)(=O)c2ccccc2)CC1,–,·,–,–,·,·,·
CCOC(=O)CSc1cc(=O)n(C)c2cc(Cl)ccc12,–,·,–,–,·,·,·
CCOC(=O)c1c(NC(=O)OC)sc(C(=O)N(CC)CC)c1C,–,–,4.2,–,8956,–,3244
COc1ccc(S(=O)(=O)N(CC(=O)NC2CC2)c2ccc(C)cc2)cc1OC,–,–,–,–,·,·,·
C=CCSc1nc(N)c(C#N)c(-c2ccc(C)cc2)c1C#N,–,–,3.1,–,–,–,–
CCOC(=O)c1ccc2nc(NC(=O)C(C)C)sc2c1,–,·,5.4,–,–,–,–
COC(=O)c1ccc(CSc2ncnc3ccccc23)o1,–,–,4.5,–,9672,·,3468
COc1cccc(CN(C)C(=O)c2ccc3nccnc3c2)c1,·,–,·,·,·,·,·
COc1cccc(NC(=O)c2ccccc2NS(C)(=O)=O)c1,–,–,·,–,·,·,·
CCOc1ccccc1NC(=O)CSc1ncnc2c1oc1ccccc12,–,–,3.6,–,6488,–,3352
O=c1ccc(/C=C/c2ccccc2)nn1Cc1ccccc1Cl,·,–,·,·,·,·,·
CCCCn1c(SCC2CCCCO2)nc2cc(S(N)(=O)=O)ccc21 (configuration not stated),–,·,–,–,·,·,·
c1ccc(Cc2cc(-c3ccccc3)on2)cc1,·,–,·,·,·,·,·
CCn1nc(NC(=O)c2ccncc2)c2cc3ccccc3nc21,–,·,11,–,15352,–,4132
CCC(C)c1ccc(OCCCCN2CCOCC2)cc1 (configuration not stated),·,–,·,·,·,·,·
O=C1CSc2ccccc2N1Cc1ccccc1F,–,–,3.5,–,6672,–,–
Cc1ccc(P(=Nc2ccccc2)(N2CCOCC2)N2CCOCC2)o1,–,·,–,–,·,·,·
CCCCOc1nc(N)nc(-c2ccccc2)n1,–,–,15,–,19712,–,3520
O=C1CC(C(=O)Nc2nccs2)C(c2ccccc2)O1 (configuration not stated),–,·,–,–,·,·,·
CCC(=O)Nc1nc2c(OC)ccc(OC)c2s1,–,·,2.9,–,8516,–,–
Cc1cc2n(n1)C(c1ccsc1)Nc1ccccc1-2 (configuration not stated),–,·,14,–,15520,·,3220
COc1cc(C(=O)N2CCN(c3cc(Cl)ccc3Cl)CC2)cc(OC)c1OC,–,·,6.5,–,10496,–,4396
Cn1c(C(=O)NCCN2CCOCC2)cc2c(=O)n(C)c3ccccc3c21,–,–,–,–,·,·,·
